This is a sample that favours compounds with a hit; in the whole collection about 3.8% have one here.
GCN5L2 inh – GCN5L2 (KAT2A) acetyltransferase inhibition | Q92830 | GCN5L2 HAT assay, ThioGlo1 CoA-SH fluorescence | Potency, µM (series often up to 58.9 µM), actives largely listed as inhibitors | actives 0.21% (n = 390,000)
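Preincubate 20nM GCN5L2 with compound 15 min, RT → add 50uM ThioGlo1 + 75uM H3(1-25) + 70uM acetyl-CoA → read fluorescence 0 and 20 min. Primary qHTS; fluorescent artifacts likely.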
TrxR1 substrate – substrates of rat thioredoxin reductase 1; O89049; purified TrxR1 substrate turnover, NADPH consumption readout; Potency, µM (doses to about 114 µM); actives 0.01% (n = 390,000); note: nearly all actives have a fitted effect of over 50% in size
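Rat TrxR1, dispensed at 90 nM, was prereduced with 400 uM NADPH (final) for 5 min at ~22 deg C, then incubated with compound 15 min before 400 uM selenite. A first-read NADPH fluorescence drop versus no-compound background flagged substrates.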
VDR inhibitor – vitamin D3 receptor (human) inhibition. actives 0.93% (n = 400,000). P11473. VDR-SRC2-3 peptide fluorescence polarization, 2 h. Potency, µM, usual class: inhibitors. AID 504847
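Measured by FP: displacement of SRC2-3 coactivator peptide from VDR by library compounds, following a two-hour ambient incubation.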
GLS inh – glutaminase GLS (human) inhibition; O94925; GLS enzymatic activity, qHTS titration; Potency, µM (series often up to 45.5 µM), actives largely listed as inhibitors; actives 0.21% (n = 410,000); AID 624170
Target sequence (O94925 whole entry, looked up): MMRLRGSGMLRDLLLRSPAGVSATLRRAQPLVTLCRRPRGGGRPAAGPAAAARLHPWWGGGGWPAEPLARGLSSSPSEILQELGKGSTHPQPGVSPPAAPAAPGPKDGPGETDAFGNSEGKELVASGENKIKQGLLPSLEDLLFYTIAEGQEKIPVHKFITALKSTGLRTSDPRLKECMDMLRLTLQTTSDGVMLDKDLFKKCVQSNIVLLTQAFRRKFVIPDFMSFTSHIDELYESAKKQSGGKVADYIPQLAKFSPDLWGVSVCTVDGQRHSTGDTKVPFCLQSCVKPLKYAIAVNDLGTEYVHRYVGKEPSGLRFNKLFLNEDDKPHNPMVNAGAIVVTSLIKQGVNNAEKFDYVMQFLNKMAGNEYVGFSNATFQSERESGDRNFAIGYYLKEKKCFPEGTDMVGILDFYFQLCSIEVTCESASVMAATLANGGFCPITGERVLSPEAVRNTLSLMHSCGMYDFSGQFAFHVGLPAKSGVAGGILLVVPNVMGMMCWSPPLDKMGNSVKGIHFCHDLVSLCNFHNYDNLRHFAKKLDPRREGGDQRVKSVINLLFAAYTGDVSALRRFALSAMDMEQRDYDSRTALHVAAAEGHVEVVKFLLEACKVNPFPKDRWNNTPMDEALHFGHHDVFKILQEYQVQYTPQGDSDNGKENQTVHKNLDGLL
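Read-out is an Amplex red fluorescence increase coupled through glutamate oxidase and HRP, measured before and after 30 min room-temperature incubation. hKGA is in 45 mM KH2PO4 (pH 8.2) with 0.02% Tween-20; glutamine added as 1mM solution.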
rTrxR1 inhibitor – inhibitors of rat thioredoxin reductase 1. Potency, µM (doses to about 114 µM), hits mostly inhibitors. O89049. recombinant rTrxR1, NADPH fluorescence consumption, selenite substrate. actives 1% (n = 390,000); note: nearly all actives have a fitted effect of over 65% in size
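Rat TrxR1 (90 nM in the dispensed reagent) was pre-reduced with 400 uM NADPH for 5 min at room temperature, then incubated with compound for 15 min. After 400 uM selenite was added, NADPH fluorescence (Ex 340/Em 450 nm) was followed for 8 min.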
Sfp PPTase inh – inhibitors of Bacillus subtilis Sfp phosphopantetheinyl transferase. Q9F4F7. Biochemical Sfp PPTase activity, qHTS. Potency, µM, actives largely listed as inhibitors. actives 3.5% (n = 310,000);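 note: the enzyme is Sfp with the accession as filed and its product quenches rhodamine fluorescence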
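After 15 min at room temperature with compound, 15 nM Sfp received 5 uM rhodamine-CoA plus 12.5 uM BHQ-2-ybbR (50 mM Hepes pH 7.6, 10 mM MgCl2). Rate came from the fluorescence difference over 30 min, ex 525/em 598 nm.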
Large screens that a line does not name were inactive; ! = repeats disagree. Calls come from the whole dose curve; as a rule, active = well fitted curve in the direction sought with a large enough effect; inconclusive = small, poorly fitted or top-dose-only effect, or another doubt; inactive = no such curve, though single readings can be large; an effect the other way counts as inactive or inconclusive.

C/C=C(\C)C(=O)NCCN1C2=NC[C@H](C)N2C[C@@H]1Cc1ccc(OC)cc1	none
CC1(C)Cc2c(sc(NC(=O)c3ccc(S(=O)(=O)N4CCCCCC4)cc3)c2C#N)C(C)(C)N1	rTrxR1 inhibitor inconclusive
CCOC(=O)CSc1nnc([C@H](Cc2ccccc2)NC(=O)OC(C)(C)C)o1	none
CC1CCN(CCCNC(=O)c2ccc3c(=O)n(Cc4ccc(Cl)cc4)c(=S)[nH]c3c2)CC1	Sfp PPTase inh 79.4µM
NC(=S)N/N=C/c1ccc(-c2ccc(Cl)c(Cl)c2)o1	Sfp PPTase inh 44.7µM
CC(C)OCCCn1c(NN)nc2ccccc2c1=O	none
CCOCCCNC(=O)CNC(=S)N(Cc1ccc(C)cc1)Cc1ccco1	Sfp PPTase inh 40µM
NCCNCCN	VDR inhibitor 15.8µM, Sfp PPTase inh 3.16µM (no result: TrxR1 substrate, rTrxR1 inhibitor)
CC(C)C[C@H](N)c1nnc(S(=O)(=O)Cc2cccc(F)c2)o1	VDR inhibitor 17.8µM, rTrxR1 inhibitor 0.631µM, Sfp PPTase inh 17.8µM
CC(=O)C1=C(C)OC2(O)c3ccccc3C(=O)C12O (stereo not drawn)	VDR inhibitor 1.58µM, Sfp PPTase inh inconclusive
CN(C)c1cccc(CNC(=O)c2csc([C@@H]3O[C@H](CO)[C@H](O)[C@H](O)[C@H]3O)n2)c1	none (no result: GCN5L2 inh, TrxR1 substrate, VDR inhibitor, rTrxR1 inhibitor, Sfp PPTase inh)
CCN(CC)CCn1c2ccccc2c2nc3ccccc3nc21	none
O=S(=O)(CCN1CCCCC1)Oc1ccc(Cl)cc1Cl	rTrxR1 inhibitor 0.891µM
COc1ccc(NC(=O)c2c(NCc3sccc3C)sc3c2CCCCC3)c(OC)c1	rTrxR1 inhibitor 17.8µM (no result: Sfp PPTase inh)
CCC(=O)Nc1cccc(NC(=S)NC(=O)c2ccc(C)cc2)c1	rTrxR1 inhibitor inconclusive, Sfp PPTase inh inconclusive
CN(C)S(=O)(=O)c1ccc(C(=O)Nc2ccccc2SCCC#N)cc1	Sfp PPTase inh 14µM
CN(C)C(=S)c1ccc(N(C)C)cc1	VDR inhibitor inconclusive, Sfp PPTase inh 16µM
S=C(NCCNC(=S)Nc1ccccc1Cl)Nc1ccccc1Cl	none
COc1cc(/C=C2\SC(=O)NC2=O)ccc1Oc1ccc([N+](=O)[O-])cn1	VDR inhibitor inconclusive, Sfp PPTase inh 79µM
Brc1ccc(CNCc2cccs2)cc1	none
Cc1ccc(S(=O)(=O)CC(=O)N(CCCN2CCOCC2)c2nc3c(F)cccc3s2)cc1	none (no result: Sfp PPTase inh)
COC(=O)c1c(-c2cccnc2)csc1NC(=O)c1cc(C)on1	VDR inhibitor 79.4µM
COc1ccc(C2=CC(c3ccc(OC)c(OC)c3)n3nnnc3N2)c(OC)c1 (stereo not drawn)	rTrxR1 inhibitor inconclusive
CCOC(=O)Cc1csc(NC(=S)NC(=O)c2ccccc2)n1	Sfp PPTase inh 15.8µM
Cn1c(=O)c2c(nc(CN3CCCCC3)n2Cc2c(F)cccc2Cl)n(C)c1=O	none
COc1ccccc1N1CCN(c2ccc(=O)n(CC(=O)Nc3cc(F)ccc3C)n2)CC1	none (no result: Sfp PPTase inh)
CCOc1ccc(-c2nc3c(c(SCC(=O)Nc4ccccc4C)n2)Cc2ccccc2O3)cc1	none (no result: Sfp PPTase inh)
Cc1ccc(NC(=O)Nc2cccs2)cc1	Sfp PPTase inh 17.8µM
CC1=N/C(=C\c2ccc([N+](=O)[O-])cc2)C(=O)N1c1cc(Cl)ccc1C	Sfp PPTase inh 56µM
CN1CCc2c(sc(/N=C/c3ccco3)c2C(N)=O)C1	VDR inhibitor inconclusive, GLS inh inconclusive, rTrxR1 inhibitor inconclusive
NNc1nc2ccccc2c(=O)n1Cc1ccccc1	Sfp PPTase inh 20µM
CC(C)c1nc2sc3c(c2c(=O)o1)CCCC3	none
Cc1cc(OC(C)C(=O)NCc2ccccn2)c2c(C)cc(=O)oc2c1 (stereo not drawn)	none
CCN(CC)S(=O)(=O)c1ccc(N2CCOCC2)c(NS(=O)(=O)c2ccc(C(C)C)cc2)c1	VDR inhibitor 35µM
CCOc1ccc2nc(NC(=S)N(C)C)sc2c1	Sfp PPTase inh 39.8µM
COc1ccc(Nc2cc(NCCCO)c([N+](=O)[O-])c3nonc23)cc1	none
O/C(=C\c1nc2ccccc2[nH]1)c1cccs1	VDR inhibitor inconclusive, rTrxR1 inhibitor 45µM
O=C(NCc1ccco1)c1ccc2nc3sc4c(c3c(=O)n2c1)CCCC4	Sfp PPTase inh 10µM (no result: TrxR1 substrate, VDR inhibitor, GLS inh, rTrxR1 inhibitor)
Cc1[nH]n(-c2ccccc2)c(=O)c1-c1ccc(Cl)cc1	none
CC(=O)Oc1cc2c(c3ccccc13)CCC2=O	none (no result: GCN5L2 inh, Sfp PPTase inh)
O=C(NCCS(=O)(=O)N1CCN(c2ccccc2F)CC1)c1cc(=O)c2ccccc2o1	none
Oc1ccc(NCc2ccc(OCc3ccccc3Cl)cc2)cc1	VDR inhibitor inconclusive, rTrxR1 inhibitor 45µM (no result: Sfp PPTase inh)
CCN(CC)CCn1c2ccccc2c2n[nH]c(=S)nc21	Sfp PPTase inh 28µM
COc1ccc(OC)c(C(=O)Cn2nnc(-c3ccc(N4CCOCC4)cc3)n2)c1	none
COc1ccc(-c2cc3ccc(O)cc3oc2=O)cc1	GCN5L2 inh 32µM
Nc1c(S(=O)(=O)c2ccccc2)c2nc3ccccc3nc2n1Cc1ccco1	GCN5L2 inh inconclusive, rTrxR1 inhibitor inconclusive, Sfp PPTase inh 20µM
COc1cc(-c2nn3c(COc4ccccc4)nnc3s2)cc(OC)c1OC	VDR inhibitor inconclusive, Sfp PPTase inh 56.2µM
O=C(CCc1nnc2n(Cc3ccc(Cl)cc3)c(=O)c3ccccc3n12)N1CCN(c2ccccn2)CC1	GLS inh 11.2µM
CCN(CC)S(=O)(=O)c1ccc2oc(SCC(=O)Nc3cc(C)on3)nc2c1	VDR inhibitor inconclusive (no result: Sfp PPTase inh)
Cc1cc2c(c(=O)n1Cc1ccco1)C(c1cccnc1)C(C#N)=C(N)O2 (stereo not drawn)	rTrxR1 inhibitor inconclusive
Cc1cccc(N/N=C/c2ccc(O)c(O)c2O)c1	VDR inhibitor inconclusive, GLS inh inconclusive, Sfp PPTase inh 3.55µM
O=C(CCOc1ccccc1)Nc1cccc(S(=O)(=O)Nc2ccccc2Cl)c1	none

Bioassay records as filed in PubChem BioAssay.
